# Measured values reported in ChEMBL document CHEMBL1961873, “Compounds: GSK PKIS; Assays: Nanosyn kinase panel” (2012).
# How the values were obtained:
# [1] = molecular target: Mitogen-activated protein kinase 3 (Homo sapiens) (UniProt P27361); conditions: at 1 µM;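 further: values are mean percent inhibition of MAPK3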
# [2] = molecular target: SRSF protein kinase 3 (Homo sapiens) (UniProt Q9UPE1); conditions: at 0.1 µM
# [3] = molecular target: SRSF protein kinase 3 (Homo sapiens) (UniProt Q9UPE1); conditions: at 1 µM
# [4] = molecular target: Mitogen-activated protein kinase 14 (Homo sapiens) (UniProt Q16539); conditions: at 0.1 µM
# [5] = molecular target: Mitogen-activated protein kinase 14 (Homo sapiens) (UniProt Q16539); conditions: at 1 µM
# [6] = molecular target: Mitogen-activated protein kinase 11 (Homo sapiens) (UniProt Q15759); conditions: at 0.1 µM
# [7] = molecular target: Mitogen-activated protein kinase 11 (Homo sapiens) (UniProt Q15759); conditions: at 1 µM
# [8] = molecular target: T1, Mitogen-activated protein kinase 13 (Homo sapiens) (UniProt O15264); conditions: at 0.1 µM
# T1 sequence (whole entry): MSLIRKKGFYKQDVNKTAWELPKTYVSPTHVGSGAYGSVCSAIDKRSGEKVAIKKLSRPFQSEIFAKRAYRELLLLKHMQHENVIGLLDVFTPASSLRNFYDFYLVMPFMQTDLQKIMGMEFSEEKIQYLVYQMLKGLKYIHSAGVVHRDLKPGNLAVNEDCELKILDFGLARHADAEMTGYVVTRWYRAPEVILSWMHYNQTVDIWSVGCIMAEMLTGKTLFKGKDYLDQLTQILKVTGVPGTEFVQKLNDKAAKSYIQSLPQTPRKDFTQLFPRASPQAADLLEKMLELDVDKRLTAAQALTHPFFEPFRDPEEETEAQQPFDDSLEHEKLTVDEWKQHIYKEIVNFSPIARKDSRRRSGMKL
# [9] = molecular target: T1, Mitogen-activated protein kinase 13 (Homo sapiens); conditions: at 1 µM
# [10] = molecular target: T2, Mitogen-activated protein kinase 12 (Homo sapiens) (UniProt P53778); conditions: at 0.1 µM
# T2 sequence (whole entry): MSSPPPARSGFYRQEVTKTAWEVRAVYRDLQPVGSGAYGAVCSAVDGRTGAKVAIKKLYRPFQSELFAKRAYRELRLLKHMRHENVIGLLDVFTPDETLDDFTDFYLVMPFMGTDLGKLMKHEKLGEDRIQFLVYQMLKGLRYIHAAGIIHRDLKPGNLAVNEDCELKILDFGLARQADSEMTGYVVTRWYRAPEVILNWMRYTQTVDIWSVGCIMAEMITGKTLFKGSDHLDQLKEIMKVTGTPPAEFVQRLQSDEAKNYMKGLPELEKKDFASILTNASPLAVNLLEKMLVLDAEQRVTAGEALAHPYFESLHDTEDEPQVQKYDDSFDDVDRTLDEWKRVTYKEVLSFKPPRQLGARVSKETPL
# [11] = molecular target: T2, Mitogen-activated protein kinase 12 (Homo sapiens); conditions: at 1 µM
# [12] = molecular target: SRSF protein kinase 1 (Homo sapiens) (UniProt Q96SB4); conditions: at 0.1 µM
# [13] = molecular target: SRSF protein kinase 1 (Homo sapiens) (UniProt Q96SB4); conditions: at 1 µM
# [14] = molecular target: Phosphatidylinositol 4,5-bisphosphate 3-kinase catalytic subunit alpha isoform (Homo sapiens) (UniProt P42336); conditions: at 0.1 µM
# [15] = molecular target: Phosphatidylinositol 4,5-bisphosphate 3-kinase catalytic subunit alpha isoform (Homo sapiens) (UniProt P42336); conditions: at 1 µM
# [16] = molecular target: T3, Phosphatidylinositol 4,5-bisphosphate 3-kinase catalytic subunit delta isoform (Homo sapiens) (UniProt O00329); conditions: at 0.1 µM
# T3 sequence (whole entry): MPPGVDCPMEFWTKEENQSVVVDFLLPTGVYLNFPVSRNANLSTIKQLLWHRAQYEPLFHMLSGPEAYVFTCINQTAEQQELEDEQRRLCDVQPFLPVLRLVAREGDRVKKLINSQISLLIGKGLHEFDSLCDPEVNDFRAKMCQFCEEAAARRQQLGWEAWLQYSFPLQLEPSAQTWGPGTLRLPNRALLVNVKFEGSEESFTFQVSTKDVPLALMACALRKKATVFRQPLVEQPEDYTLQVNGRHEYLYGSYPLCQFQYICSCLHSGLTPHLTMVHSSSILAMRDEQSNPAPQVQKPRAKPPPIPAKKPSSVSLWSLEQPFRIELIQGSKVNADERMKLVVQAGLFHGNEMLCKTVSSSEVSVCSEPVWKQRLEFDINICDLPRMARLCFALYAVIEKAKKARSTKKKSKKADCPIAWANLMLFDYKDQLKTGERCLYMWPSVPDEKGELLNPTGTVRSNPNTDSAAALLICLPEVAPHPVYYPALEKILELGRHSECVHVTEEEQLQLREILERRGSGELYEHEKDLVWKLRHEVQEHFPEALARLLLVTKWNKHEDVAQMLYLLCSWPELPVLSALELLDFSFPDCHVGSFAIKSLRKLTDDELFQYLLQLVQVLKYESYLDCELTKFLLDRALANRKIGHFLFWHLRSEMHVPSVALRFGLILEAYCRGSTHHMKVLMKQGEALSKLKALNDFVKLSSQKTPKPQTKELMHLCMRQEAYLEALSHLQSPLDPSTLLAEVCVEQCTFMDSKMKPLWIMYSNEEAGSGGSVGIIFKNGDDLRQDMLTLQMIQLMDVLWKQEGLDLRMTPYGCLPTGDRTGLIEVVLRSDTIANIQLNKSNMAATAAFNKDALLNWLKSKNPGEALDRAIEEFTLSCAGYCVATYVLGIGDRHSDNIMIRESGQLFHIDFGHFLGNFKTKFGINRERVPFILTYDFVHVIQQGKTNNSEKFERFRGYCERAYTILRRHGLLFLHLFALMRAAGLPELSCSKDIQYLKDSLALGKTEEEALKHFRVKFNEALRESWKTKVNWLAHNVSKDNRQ
# [17] = molecular target: T3, Phosphatidylinositol 4,5-bisphosphate 3-kinase catalytic subunit delta isoform (Homo sapiens); conditions: at 1 µM
# [18] = molecular target: Phosphatidylinositol 4-kinase beta (Homo sapiens) (UniProt Q9UBF8); conditions: at 1 µM
# [19] = molecular target: Sphingosine kinase 1 (Homo sapiens) (UniProt Q9NYA1); conditions: at 0.1 µM;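 further: mean percent inhibition of SPHK1 activity, measured within the GSK PKIS screening panel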
# [20] = molecular target: Phosphatidylinositol 4-kinase beta (Homo sapiens) (UniProt Q9UBF8); conditions: at 0.1 µM
# Chain of SRSF protein kinase 1 (Homo sapiens) (Q96SB4 whole entry, canonical isoform): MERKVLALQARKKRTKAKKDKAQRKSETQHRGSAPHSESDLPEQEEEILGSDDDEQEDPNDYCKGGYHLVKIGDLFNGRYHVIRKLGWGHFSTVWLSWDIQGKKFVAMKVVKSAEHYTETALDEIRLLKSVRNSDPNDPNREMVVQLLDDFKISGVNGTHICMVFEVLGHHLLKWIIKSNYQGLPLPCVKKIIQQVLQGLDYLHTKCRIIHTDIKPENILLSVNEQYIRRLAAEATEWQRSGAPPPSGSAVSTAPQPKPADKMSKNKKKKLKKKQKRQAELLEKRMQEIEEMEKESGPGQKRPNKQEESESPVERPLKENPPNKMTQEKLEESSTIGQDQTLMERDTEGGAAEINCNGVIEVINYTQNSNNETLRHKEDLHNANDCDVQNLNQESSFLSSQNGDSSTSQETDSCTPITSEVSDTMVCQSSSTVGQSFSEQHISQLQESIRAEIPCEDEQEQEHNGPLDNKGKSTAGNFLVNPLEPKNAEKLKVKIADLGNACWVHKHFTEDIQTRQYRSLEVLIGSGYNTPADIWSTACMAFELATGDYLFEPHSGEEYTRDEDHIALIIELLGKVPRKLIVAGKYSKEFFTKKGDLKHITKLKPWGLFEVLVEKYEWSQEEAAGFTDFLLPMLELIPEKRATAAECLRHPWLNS
# Chain of SRSF protein kinase 3 (Homo sapiens) (Q9UPE1 whole entry): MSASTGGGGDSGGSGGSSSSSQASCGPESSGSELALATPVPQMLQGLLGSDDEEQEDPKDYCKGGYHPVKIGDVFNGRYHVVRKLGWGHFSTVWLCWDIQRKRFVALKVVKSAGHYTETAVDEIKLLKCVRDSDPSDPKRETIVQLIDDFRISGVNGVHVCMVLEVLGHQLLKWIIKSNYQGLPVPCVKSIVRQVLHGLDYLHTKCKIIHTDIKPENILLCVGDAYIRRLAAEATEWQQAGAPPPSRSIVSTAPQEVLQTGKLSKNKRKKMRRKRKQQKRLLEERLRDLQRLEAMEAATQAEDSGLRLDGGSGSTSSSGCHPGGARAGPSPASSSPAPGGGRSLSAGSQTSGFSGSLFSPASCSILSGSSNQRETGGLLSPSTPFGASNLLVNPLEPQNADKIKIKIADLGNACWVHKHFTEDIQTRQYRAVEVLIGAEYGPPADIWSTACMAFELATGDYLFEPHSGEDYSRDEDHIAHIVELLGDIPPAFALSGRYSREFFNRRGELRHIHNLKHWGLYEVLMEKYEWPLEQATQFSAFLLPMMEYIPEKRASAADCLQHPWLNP
# Chain of Sphingosine kinase 1 (Homo sapiens) (Q9NYA1 whole entry): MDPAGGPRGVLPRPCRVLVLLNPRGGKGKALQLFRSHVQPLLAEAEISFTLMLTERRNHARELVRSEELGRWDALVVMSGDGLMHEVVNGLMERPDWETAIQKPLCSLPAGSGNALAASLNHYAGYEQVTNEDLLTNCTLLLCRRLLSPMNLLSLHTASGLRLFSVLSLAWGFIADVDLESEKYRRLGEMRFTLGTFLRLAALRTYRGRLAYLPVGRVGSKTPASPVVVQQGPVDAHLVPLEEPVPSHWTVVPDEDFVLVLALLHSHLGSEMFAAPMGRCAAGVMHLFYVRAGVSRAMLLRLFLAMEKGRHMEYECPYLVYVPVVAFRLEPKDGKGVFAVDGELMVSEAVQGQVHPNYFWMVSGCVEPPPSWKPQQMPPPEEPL
# Chain of Mitogen-activated protein kinase 11 (Homo sapiens) (Q15759 whole entry): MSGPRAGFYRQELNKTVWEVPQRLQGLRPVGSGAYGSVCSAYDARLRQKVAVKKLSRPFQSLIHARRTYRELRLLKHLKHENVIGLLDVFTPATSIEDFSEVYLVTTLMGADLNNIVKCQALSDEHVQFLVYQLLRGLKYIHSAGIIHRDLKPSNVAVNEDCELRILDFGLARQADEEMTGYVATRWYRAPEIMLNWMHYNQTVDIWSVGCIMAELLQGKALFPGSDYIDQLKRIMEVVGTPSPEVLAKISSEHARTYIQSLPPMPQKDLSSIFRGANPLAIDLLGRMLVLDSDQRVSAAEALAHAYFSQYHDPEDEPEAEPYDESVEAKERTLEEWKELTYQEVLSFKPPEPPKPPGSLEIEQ
# Chain of Mitogen-activated protein kinase 14 (Homo sapiens) (Q16539 whole entry): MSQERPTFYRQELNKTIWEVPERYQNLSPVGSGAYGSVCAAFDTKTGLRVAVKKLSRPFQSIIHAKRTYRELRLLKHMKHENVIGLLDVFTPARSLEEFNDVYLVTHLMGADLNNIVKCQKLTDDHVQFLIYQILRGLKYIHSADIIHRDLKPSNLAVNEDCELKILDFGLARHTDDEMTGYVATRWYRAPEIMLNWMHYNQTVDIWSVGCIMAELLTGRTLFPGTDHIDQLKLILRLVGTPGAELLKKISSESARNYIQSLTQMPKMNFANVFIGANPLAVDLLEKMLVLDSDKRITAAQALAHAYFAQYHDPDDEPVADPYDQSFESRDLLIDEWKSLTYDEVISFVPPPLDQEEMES
# Chain of Phosphatidylinositol 4,5-bisphosphate 3-kinase catalytic subunit alpha isoform (Homo sapiens) (P42336 whole entry, canonical isoform): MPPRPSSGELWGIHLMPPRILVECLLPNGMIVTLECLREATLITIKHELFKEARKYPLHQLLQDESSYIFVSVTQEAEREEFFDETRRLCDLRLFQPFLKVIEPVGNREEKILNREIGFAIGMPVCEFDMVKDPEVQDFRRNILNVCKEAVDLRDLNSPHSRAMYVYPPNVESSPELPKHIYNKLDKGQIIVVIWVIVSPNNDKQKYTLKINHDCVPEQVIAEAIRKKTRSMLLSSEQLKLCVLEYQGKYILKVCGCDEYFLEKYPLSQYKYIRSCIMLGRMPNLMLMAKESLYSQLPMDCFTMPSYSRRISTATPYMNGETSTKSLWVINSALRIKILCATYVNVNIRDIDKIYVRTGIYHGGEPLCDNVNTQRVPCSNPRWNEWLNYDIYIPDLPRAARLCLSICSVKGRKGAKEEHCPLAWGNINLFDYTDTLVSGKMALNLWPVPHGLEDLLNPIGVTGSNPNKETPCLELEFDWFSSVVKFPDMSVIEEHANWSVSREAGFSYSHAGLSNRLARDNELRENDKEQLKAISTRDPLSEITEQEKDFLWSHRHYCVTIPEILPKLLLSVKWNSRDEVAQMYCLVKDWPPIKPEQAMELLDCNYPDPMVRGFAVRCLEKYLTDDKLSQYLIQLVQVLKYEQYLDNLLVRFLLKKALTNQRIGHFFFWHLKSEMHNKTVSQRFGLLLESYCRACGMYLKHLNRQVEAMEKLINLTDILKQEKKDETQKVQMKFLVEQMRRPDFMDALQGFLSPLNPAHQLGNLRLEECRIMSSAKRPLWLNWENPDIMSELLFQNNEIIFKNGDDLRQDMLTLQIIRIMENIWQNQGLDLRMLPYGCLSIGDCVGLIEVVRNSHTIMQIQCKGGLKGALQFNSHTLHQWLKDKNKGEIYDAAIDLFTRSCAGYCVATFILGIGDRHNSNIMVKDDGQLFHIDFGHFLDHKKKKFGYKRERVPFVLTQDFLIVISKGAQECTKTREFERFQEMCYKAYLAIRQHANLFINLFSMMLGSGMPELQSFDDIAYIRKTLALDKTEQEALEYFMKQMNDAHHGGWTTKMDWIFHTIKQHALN
# Chain of Mitogen-activated protein kinase 3 (Homo sapiens) (P27361 whole entry): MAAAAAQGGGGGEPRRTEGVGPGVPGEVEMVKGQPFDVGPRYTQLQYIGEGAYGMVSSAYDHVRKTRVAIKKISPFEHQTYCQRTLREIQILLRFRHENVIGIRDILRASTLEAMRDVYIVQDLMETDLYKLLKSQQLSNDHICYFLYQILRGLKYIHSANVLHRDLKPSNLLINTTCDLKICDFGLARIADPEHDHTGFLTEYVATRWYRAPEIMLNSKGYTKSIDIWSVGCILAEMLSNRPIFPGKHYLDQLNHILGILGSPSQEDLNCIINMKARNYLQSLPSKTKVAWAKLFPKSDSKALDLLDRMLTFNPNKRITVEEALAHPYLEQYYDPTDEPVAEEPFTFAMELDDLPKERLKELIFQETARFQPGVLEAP
# Chain of Phosphatidylinositol 4-kinase beta (Homo sapiens) (Q9UBF8 2-816 limits assumed): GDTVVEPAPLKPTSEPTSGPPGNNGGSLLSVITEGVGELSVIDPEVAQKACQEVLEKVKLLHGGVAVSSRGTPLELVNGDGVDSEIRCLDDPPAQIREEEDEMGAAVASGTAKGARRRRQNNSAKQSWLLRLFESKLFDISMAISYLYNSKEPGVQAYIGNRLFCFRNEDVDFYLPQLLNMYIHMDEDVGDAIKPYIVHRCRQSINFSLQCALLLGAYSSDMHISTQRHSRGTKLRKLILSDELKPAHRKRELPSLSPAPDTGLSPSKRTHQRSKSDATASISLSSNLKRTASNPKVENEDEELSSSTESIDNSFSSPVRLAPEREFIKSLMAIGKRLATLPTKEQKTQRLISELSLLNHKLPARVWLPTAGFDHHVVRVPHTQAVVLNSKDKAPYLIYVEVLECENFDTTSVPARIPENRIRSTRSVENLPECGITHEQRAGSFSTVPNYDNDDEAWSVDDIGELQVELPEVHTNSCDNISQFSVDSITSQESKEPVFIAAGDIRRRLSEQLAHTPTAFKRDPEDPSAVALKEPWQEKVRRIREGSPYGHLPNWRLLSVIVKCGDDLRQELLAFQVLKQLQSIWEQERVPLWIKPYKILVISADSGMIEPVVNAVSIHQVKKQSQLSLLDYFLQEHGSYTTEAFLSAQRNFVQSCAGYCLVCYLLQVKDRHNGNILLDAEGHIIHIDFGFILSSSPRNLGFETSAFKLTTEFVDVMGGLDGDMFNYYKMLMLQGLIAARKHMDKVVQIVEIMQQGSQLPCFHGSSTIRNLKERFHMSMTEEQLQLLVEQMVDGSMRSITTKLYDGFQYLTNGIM
SMILES,inhibition [1] [%],inhibition [2] [%],inhibition [3] [%],inhibition [4] [%],inhibition [5] [%],inhibition [6] [%],inhibition [7] [%],inhibition [8] [%],inhibition [9] [%],inhibition [10] [%],inhibition [11] [%],inhibition [12] [%],inhibition [13] [%],inhibition [14] [%],inhibition [15] [%],inhibition [16] [%],inhibition [17] [%],inhibition [18] [%],inhibition [19] [%],inhibition [20] [%]
CS(=O)(=O)CCNCc1ccc(-c2ccc3ncnc(Nc4ccc(OCc5cccc(F)c5)c(C(F)(F)F)c4)c3c2)o1,2.51,-1.77,-0.64,4.28,11.8,3.77,8.93,1.37,5.37,1.92,3.16,-1.9,-0.25,3.86,7.14,2.85,7.89,-2.15,-0.87,
CCn1c(-c2nonc2N)nc2c(N3CCCC3)nccc21,1.82,0.04,-1.21,1.24,-3.47,0.58,2.54,-0.53,-1.01,0.01,-1.61,0.36,0.58,-1.75,-0.26,0.19,0.29,-2.5,2.26,-6.46
COC(=O)Nc1nc2cc(Oc3ccc(NC(=O)Nc4cccc(C(=O)O)c4)cc3)ccc2[nH]1,2.25,1.98,3.99,-1.1,1.12,0.94,-1.18,-0.17,-0.69,0.51,-0.37,-0.09,3.15,-0.54,-3.19,-1.33,-1.97,-1.03,0.94,2.72
CN1CCC(C(=O)Nc2n[nH]c3nnc(-c4ccccc4)cc23)CC1,7.39,-1.72,-1.01,2.08,5.41,5.95,5.33,1.73,5.59,3.05,3.34,-2.38,-0.73,4.88,4.26,1.61,1.12,,1.63,
COc1cc2ncn(-c3cc(OCc4ccccc4Cl)c(C(N)=O)s3)c2cc1OC,1.75,-0.61,-1.33,2.7,18.4,1.39,4.07,0.95,0.78,1.88,0.85,-1.26,-1.23,0.86,19.6,0.19,18.4,1.54,2.8,-5.9
COc1ccc(COc2ccc(Cc3cnc(N)nc3N)cc2OC)cc1,0.29,2.01,0.79,0.58,4.45,2.44,1,,0.37,-1.2,1.41,-0.52,-2.52,0.14,1.07,-0.96,0.68,-1.98,-3.33,2.15
CN(C)c1cc2c(Nc3ccc4nc(Cc5ccccc5)[nH]c4c3)ncnc2cn1,4.66,-0.28,-1.52,6.65,9.66,1.34,,1.99,5.16,5.41,2.45,-1.74,-1.6,7,8.83,7.22,8.91,5.38,-1.38,-2.6
Cc1cc(O)cc(C)c1/C=C/c1cncc(-c2nn[nH]n2)c1,5.1,0.25,-0.18,8.41,12.6,3.52,3.01,3.42,5.1,1.46,3.07,-1.87,-2.36,3.19,5.13,2.19,6.52,-0.98,0.56,-5.96
COC(=O)Nc1nc2cc(Oc3cccc(NC(=O)Nc4cc(C(F)(F)F)ccc4F)c3)ccc2[nH]1,0.49,-1.97,-3.98,2.37,5.26,1.03,1.94,-4.01,-0.11,0.33,-0.42,-0.98,-3.74,-3.27,-1.03,0.19,0.17,0.44,-0.62,1.18
COc1ccc(-c2ccncc2)cc1C(N)=O,5.57,0.64,-1.37,7.77,9.51,-0.28,5.04,5.1,6.16,4.29,5.57,-3.43,-2.49,5.07,4.31,2.29,3.83,4.03,1.01,-1.68
O=C1NC(=O)C(c2ccccc2Cl)=C1Nc1cccc(O)c1,1.29,1.93,4.52,2.48,4.36,2.37,0.91,1.98,4.14,5.33,0.99,-0.74,1.37,1.03,1.86,2.66,3.71,-2.78,-1.24,1.19
O=C1Nc2ccc(C(=O)c3ccco3)cc2C1=Cc1cc(Cl)c(O)c(Cl)c1,3.14,-3.06,0.75,2.28,6.71,1.71,3.75,0.88,2.9,0.31,5.17,-1.28,1.6,21.6,69.1,8.04,24.9,80.7,7.33,37.4
Cc1cccc(-c2n[nH]cc2-c2ccc3ncccc3n2)n1,0.82,-1.48,-0.43,2.51,12,-0.93,0.8,1.23,-0.48,0.84,0.57,-1.35,-1.16,-0.95,1.78,-0.15,0.53,4.48,-2.56,1.57
Cc1nnc(-c2ccc(C)c(-c3ccc(C(=O)Nc4cccc(C#N)c4)cc3)c2)o1,5.78,-2.92,-1.26,,,5.2,22.9,3.5,1.58,-0.3,1.19,-1.96,-1.67,2.12,1.71,1.98,1.12,0.49,-2.17,-1.86
